Values joined by “and” are separate entries in the source; they are usually repeats but may differ in a detail not shown here. Equal values may be shown once. In all, about 16,000 compounds went through this assay and about 5,700 (36%) were called active. Another 24% or so got no clear call; they are omitted. Some of the results follow. Values without a mark were called inactive. The call rests on the fitted dose curve; in most records, active means well fitted curve in the direction sought with a large enough effect; inconclusive means small, poorly fitted or top-dose-only effect, or effect the other way; inactive means no such curve, though single readings can be large or run the other way.
Molecular target: Cytochrome P450 1A2 (Homo sapiens) (UniProt P05177)
Sequence (P05177 whole entry, looked up): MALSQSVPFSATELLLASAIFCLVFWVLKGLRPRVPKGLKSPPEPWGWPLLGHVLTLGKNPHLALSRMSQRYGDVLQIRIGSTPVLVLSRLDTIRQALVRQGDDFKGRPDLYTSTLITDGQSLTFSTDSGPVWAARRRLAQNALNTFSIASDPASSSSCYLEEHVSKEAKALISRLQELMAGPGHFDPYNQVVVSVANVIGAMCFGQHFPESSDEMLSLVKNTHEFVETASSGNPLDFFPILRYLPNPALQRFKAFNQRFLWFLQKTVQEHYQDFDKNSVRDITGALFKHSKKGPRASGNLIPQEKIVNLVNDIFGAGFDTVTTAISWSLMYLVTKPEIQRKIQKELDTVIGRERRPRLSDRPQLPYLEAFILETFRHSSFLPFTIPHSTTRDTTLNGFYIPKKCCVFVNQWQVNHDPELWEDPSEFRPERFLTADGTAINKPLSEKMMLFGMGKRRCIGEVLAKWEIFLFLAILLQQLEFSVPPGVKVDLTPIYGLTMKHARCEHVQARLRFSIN
Assay: Cytochrome panel assay with activity outcomes
Details: recombinant CYP, pro-luciferin dealkylation, luminescence, p450-cyp1a2; series mostly up to 57.1 µM; activity, negative = inhibition: at the top concentration
On the % scale 0 is the no-effect control and ±100 the full control effect.

Structure (SMILES) | activity, negative = inhibition | AC50
O=C(Nc1ccccc1N1CCOCC1)c1cnccn1 | – | 4.47 µM (active)
CCC[C@H]1C(=O)N2C(N(C)C)=Nc3ccc(C)cc3N2C1=O | – | 1.58 µM (active)
COc1ccccc1CNc1ccnc(-c2ccc3c(c2)OCO3)n1 | – | 0.631 µM (active)
CCc1ccc(C(=O)CN(C#N)c2nc(C)cc(C)n2)cc1 | – | 15.8 µM (active)
CCN1CCN(c2nn3c(=O)c4ccccc4nc3c3ccccc23)CC1 | – | 6.31 µM (active)
CC(C)OP(=O)(OC(C)C)C(NC(=O)c1ccc(Br)cc1)c1ccccc1 (configuration not stated) | -25.6% | –
CCOc1cc(/C=N/NC(=O)COc2cccc(C)c2)ccc1OC(=O)c1cccs1 | – | 11.2 µM (active)
COc1ccc(C=O)cc1COc1ccc(C)cc1[N+](=O)[O-] | – | 1.12 µM (active)
Cc1noc(COc2ccc(OCc3nc(C)no3)cc2)n1 | 0.769% | –
FC(F)(F)c1ccccc1-n1ccnc1 | – | 0.251 µM (active)
Cn1c(=O)c2c(n(Cc3ccccc3)c1=O)NC(=O)C2CC(=O)NCc1cccc(Cl)c1 (configuration not stated) | 15.8% | –
NCCCc1ccc2oc3ccccc3c2c1 | – | 0.0316 µM (active)
COc1ccc(CCN2CC34C=CC(O3)C(C(=O)NCc3ccccc3)C4C2=O)cc1OC (configuration not stated) | -6.47% | –
CCSc1c(C(=O)NC)ccc2c1C(=O)c1ccccc1C2=O | – | 0.316 µM (active)
COc1ccc(COC(=O)N/N=C2/C[C@@H](O)[C@@H](O)[C@@H]3[C@@H]4C(=O)N([C@@H](C)c5ccccc5)C(=O)[C@H]4CC[C@@H]23)cc1 | -1.59% [at 11.4 µM] | –
CN(C)CCNC(=O)c1cc(Br)ccc1Cl | – | 11.2 µM (active)
O=c1cc(N2CCN(c3ccccc3)CC2)[nH]c(=O)n1C1CCCCC1 | -14.4% | –
CC(C)(C)CC(C)(C)c1ccc(O)c(C[N+](C)(C)[O-])c1 | -17.9% [at 2.29 µM] | –
CCOC(=O)c1c(NC(=S)Nc2ccccc2)sc2c1CCN(CCc1ccccc1)C2 | – | 15.8 µM (active)
CN(C)c1ccc(-c2cc(-n3ccnc3)ncn2)cc1 | – | 0.158 µM (active)
CS(=O)(=O)Nc1cccc(-c2ccc3ncnc(NCc4cccnc4)c3c2)c1 | – | 0.316 µM (active)
CCOC(=O)c1ccc(NC(=O)Nc2ccc3c4c(cccc24)C(=O)N3CC)cc1 | – | 1.58 µM (active)
CC(C)=CCC/C(C)=C/CO/N=C1/C[C@@H](O)[C@@H](O)[C@@H]2[C@@H]3C(=O)N(Cc4ccccc4)C(=O)[C@H]3CC[C@H]12 | 3.92% [at 11.4 µM] | –
CCCCOc1ccc(CNn2c(C)nc3ccccc3c2=O)cc1 | – | 15.8 µM (active)
CSc1ccc(CNc2ccc(C)c(C)c2)cc1 | – | 0.891 µM (active)

Structure (SMILES) | activity, negative = inhibition | AC50
CCN(CC)C[C@@H](O)CN1CCCCc2nc(C)c(C)cc21 | -9.64% [at 11.4 µM] | –
CCn1ccnc1C[C@@H]1COc2ccccc2O1 | – | 15.8 µM (active)
CC(C)NC[C@H](O)c1ccc(NS(C)(=O)=O)cc1 | – | inactive
Cc1cnc(CNc2ccnc(-c3ccccc3C(F)(F)F)n2)cn1 | – | 15.8 µM (active)
COC(=O)C/C=C\[C@@H](C)[C@@H](/C=N\OC[C@@H](O)COCc1ccco1)NS(=O)(=O)c1ccc(C)cc1 | 3.98% [at 11.4 µM] | –
Nc1c2c(nc3ccccc13)CCC[C@H]2O | – | 10 µM (active)
CCN(CC)CCN1C(=O)C(=O)/C(=C(/O)c2ccc(OC)cc2)C1c1cccs1 (configuration not stated) | -15% | –
CCOC(=O)C(=CNCC(=O)O)C(=O)OCC | 12.3% | –
CC(C)CC(=O)N1CCC(O)(CS(=O)(=O)Cc2ccc(Cl)cc2)CC1 | 11% | –
CCC(C)NCc1ccc(C(=O)OC)o1 (configuration not stated) | -12.7% | –
Cn1c(-c2ccc3c(c2)OCO3)cc(=O)c2ccccc21 | – | 5.01 µM (active)
COc1ccc(CCN2C(=NC(=O)CCC(=O)O)SC3CS(=O)(=O)CC32)cc1 (configuration not stated) | -4.52% | –
O=C1NC(=O)[C@@](Cc2ccccc2)(c2cccnc2)N1 | -17.1% [at 2.29 µM] | –
COc1ccccc1/C=C/C=N/N1CCN(Cc2cccc3ccccc23)CC1 | – | 7.08 µM (active)
O=C(CC(=O)c1ccncc1)c1ccccc1 | – | 0.1 µM (active)
S=C(Nc1ccccc1)Nc1nccs1 | – | 0.794 µM (active)
CO[C@@H]1COC(=O)[C@@H](CCSC)NC(=O)C/C=C\[C@@H](C)COC(=O)[C@H](C)NC(=O)C/C=C\[C@H]1C | -5.08% [at 11.4 µM] | –
CCc1cc2c(c(CC)n1)CCC(=O)N2Cc1ccc(-c2ccccc2-c2nn[nH]n2)cc1 | -18.6% | –
CCN(CC)CCNC(=O)c1ccc(Cl)c(S(=O)(=O)Nc2ccccc2OC)c1 | – | inactive
Cc1sc(NC(=O)C(C)C)c(C(=O)Nc2ccccc2)c1C | – | 1.26 µM (active)
Cc1cccc(Oc2ncnc3onc(C)c23)c1C | – | 17.8 µM (active)
CCCCc1ccc(NC(=S)NCc2cccs2)cc1 | – | 8.91 µM (active)
Cc1cc2ccccc2n1CCNC(=O)c1ccccc1 | – | 4.47 µM (active)
COc1ccc(OC)c(NC(=O)c2c3c(nc4ccccc24)CCC3)c1 | – | 12.6 µM (active)
O=C(NCCO[N+](=O)[O-])c1cccnc1 | -19.7% | –

Structure (SMILES) | activity, negative = inhibition | AC50
CC1=C(C(N)=O)C(c2ccccc2)n2nc(-c3ccncc3)nc2N1 (configuration not stated) | – | 14.1 µM (active)
CC(C)Nc1nc(Oc2ccc(Cl)cc2)cc(C(F)(F)F)n1 | – | 2 µM (active)
O=C(CC1(O)CCCCC1)OC1CCCC1 | -12.2% [at 11.4 µM] | –
O=C(NCc1cccnc1)/C(=C/c1ccc(-c2cccc(Cl)c2)o1)S(=O)(=O)c1ccccc1 | – | 25.1 µM (active)
CC(C)C[C@H](NC(=O)[C@@H](O)[C@H](N)Cc1ccccc1)C(=O)O | -28% | –
CO[C@H]1COC(=O)C/C=C\[C@@H](C)COC(=O)[C@@H](C)NC(=O)C/C=C\[C@@H]1C | -10.1% [at 11.4 µM] | –
O=C(NCCc1ccc(Cl)cc1)C1CCN(S(=O)(=O)N2CCC3(CC2)OCCO3)CC1 | -3.74% | –
CC(C)(Oc1ccc(-c2cccc3ccccc23)cc1)C(=O)O | 8.77% [at 11.4 µM] | –
Cc1ccccc1C(=N)c1ccccc1Cc1cccc2ccccc12 | -17.6% [at 2.29 µM] | –
CCNC(=S)N1CCC(NC(=O)C2CCCCC2)CC1 | 35.3% | –
Cn1c(=O)[nH]c(=O)c2c1nc(CN1CCOCC1)n2CCCO | 2.56% | –
CN(C)CCn1c(CO)nc2c1c(=O)n(C)c(=O)n2C | -6.02% [at 11.4 µM] | –
O=c1nc2ccccc2c2n1CC(CN1CCN(c3cccc(Cl)c3)CC1)N2 (configuration not stated) | -26.7% | –
CCOc1cc(/C=C2/NC(=O)N(CC(=O)Nc3cccc(C)c3)C2=O)ccc1OC | 1.61% | –
C=CCn1c(SCC(=O)Nc2c(C)n(C)n(-c3ccccc3)c2=O)nc2sc(C)c(-c3ccccc3)c2c1=O | -3.98% | –
Cc1ccc(C(C(=O)NCc2ccco2)N(C(=O)CNC(=O)c2cccs2)c2ccc(C)cc2C)cc1 (configuration not stated) | -8.95% | –
Cc1nc2nc(-c3ccc(Cl)cc3)nn2c(C)c1Cl | – | 0.562 µM (active)
O=C1NC(=O)C(c2ccccc2)(c2ccccc2)N1 | -10.8% | –
Cc1ccc(-c2nnc(-c3ccc4ccccc4c3)o2)cc1 | – | 0.631 µM (active)
CC(=O)N1CCc2cc(Br)cc(S(=O)(=O)N3CCN(C(=O)c4ccco4)CC3)c21 | 0.342% | –
CCS(=O)(=O)Nc1ccc(C2=NN(C(=O)c3ccco3)C(c3ccc(C)cc3)C2)cc1 (configuration not stated) | -4.87% | –
N=c1ccn2c(n1)O[C@H]1[C@@H](OP(=O)(O)O)[C@H](CO)O[C@H]12 | -3.14% [at 2.29 µM] | –
O=C(O)C1CC2(C1)CC(C(=O)O)C2 (configuration not stated) | -6.34% [at 2.29 µM] | –
Cc1ccc(NC(=S)N2CCN(C(=O)C3CCCO3)CC2)c(C)c1 (configuration not stated) | -2.91% | –
CN(C)Cc1ccccc1-c1cc(NCc2ccccc2)ncn1 | -21% | –

Structure (SMILES) | activity, negative = inhibition | AC50
Cc1cc(=O)oc(C)c1C(=O)Nc1ccc(Cl)cn1 | -24.2% | –
Nc1cccc2cnccc12 | – | 12.6 µM (active)
O=S(=O)(Nc1cccnc1Cl)c1ccc2c(c1)OCCO2 | 1.38% | –
Cc1ccc(C(=O)NCc2ccc(N3CCN(C(=O)OC(C)(C)C)CC3)cc2)cc1 | -2.17% | –
O=C1C2Sc3[nH]c(=O)sc3C(c3ccccc3)C2C(=O)N1c1ccccc1 (configuration not stated) | -9.7% | –
COc1cccc([C@H]2Oc3ccc(OC)cc3/C(=N\OC[C@@H](O)[C@@H]3O[C@@H]4OC(C)(C)O[C@@H]4[C@H]3O)[C@@H]2O)c1 | -8.99% [at 11.4 µM] | –
COC(=O)Cn1c(=N)n(CCN2CCCCC2)c2ccccc21 | -12% | –
Nc1ncc(-c2ccccc2)n1CC1CCCO1 (configuration not stated) | – | 15.8 µM (active)
CCOC(=O)c1cc2c(=O)n3ccccc3nc2n(CCCOC)c1=NC(C)=O | – | 12.6 µM (active)
Cc1ccccc1-c1nc(NC2CC2)c2ccccc2n1 | – | 0.501 µM (active)
COc1ccc([C@@H]2CNC(=O)C2)cc1OC1CCCC1 | – | 3.16 µM (active) and 3.98 µM (active)
Cc1cc(C(=O)NNCc2ccccc2)no1 | – | 12.6 µM (active)
COc1cccc(N(C(=O)Cn2nnc(-c3ccc(C)cc3)n2)C(C(=O)NC(C)(C)C)c2c[nH]c3ccccc23)c1 (configuration not stated) | -7.1% | –
CCn1c2ccccc2c2cc(/C=N/n3cn[nH]c3=S)ccc21 | – | 2.82 µM (active)
O=C(O)c1ccccc1C(=O)NCc1ccc(F)cc1 | – | 5.01 µM (active)
C[C@@H](COc1ccc(/C=C\c2ccccc2)cc1)[N+](C)(C)C | -18.1% | –
CC(C)(C)NC(=O)C(=O)NNC(=O)c1ccccc1 | 4.42% | –
CCC1(c2ccccc2)C(=O)NCNC1=O | -3.29% [at 25.6 µM] | –
Cn1c(=O)c2c(ncn2CN2CCN(Cn3cnc4c3c(=O)n(C)c(=O)n4C)CC2)n(C)c1=O | -18.2% [at 2.29 µM] | –
COc1ccc(O[C@H]2C=C[C@@H](c3ccccc3)O[C@H]2COC(=O)CC/C(C)=N\O[C@@H](C)CN2CCCCc3nc(C)c(C)cc32)cc1 | -2.12% [at 11.4 µM] | –
Cn1c(=O)c(-c2ccc(F)cc2)nc2cnc(Oc3ccccc3)nc21 | – | 0.316 µM (active)
O=C(Nc1ccccc1)[C@@]12C[C@@H]1/C(=N/O)c1ccccc1O2 | – | 2.51 µM (active)
